Inconclusive results are not listed. Activity calls are given as the source filed them. Calls follow the shape of the dose curve; as a rule, active = well fitted cell-killing curve with a large enough effect; inconclusive = small, poorly fitted or top-dose-only effect, or effect the other way; inactive = no such curve, though single readings can be large or run the other way.
test: Quantitative High-Throughput drug screen in 47 multiple myeloma cell lines against the NCATS MIPE library collection: LP1_DSMZ cell viability assay (AID 1918982); conditions: LP1 myeloma viability, CellTiter-Glo ATP luminescence, 48 h; series mostly up to 45.8 µM
Procedure, shortened: (§1)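 500 cells/well per myeloma line exposed to pinned MIPE 4.0 compounds for 48 h at 37 °C, 5% CO2. Viability read as ATP by CellTiter-Glo luminescence, normalised to DMSO-only (100%) and media-only (0%) wells.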
Also: nearly all actives have a fitted effect of over 35% in size.
Potency is read from the fitted curve at half-maximal effect.

SMILES	Potency
CN(C)CC[C@H](CSc1ccccc1)Nc1ccc(S(=O)(=O)NC(=O)c2ccc(N3CCN(Cc4ccccc4-c4ccc(Cl)cc4)CC3)cc2)cc1[N+](=O)[O-]	23.5 µM (active)
O=c1[nH]c(=O)n([C@H]2C[C@@H](O)[C@@H](CO)O2)cc1C(F)(F)F	inactive
CCOC(=O)N1CCN([N+]([O-])=NOc2cc(ON=[N+]([O-])N3CCN(C(=O)OCC)CC3)c([N+](=O)[O-])cc2[N+](=O)[O-])CC1	33.2 µM (active)
N#CC(c1ccnc(NCCc2cccnc2)n1)c1nc2ccccc2s1 (configuration not stated)	18.7 µM (active)
CCC(C)SSc1ncc[nH]1 (configuration not stated)	8.33 µM (active)
C[C@@H]1O[C@@H](O[C@H]2CC[C@@]3(C)[C@H](CC[C@@H]4[C@H]3C[C@@H](O)[C@]3(C)[C@@H](C5=CC(=O)OC5)CC[C@]43O)C2)C[C@H](O)[C@@H]1O[C@H]1C[C@H](O)[C@H](O[C@H]2C[C@H](O)[C@@H](O)[C@@H](C)O2)[C@H](C)O1 (stereo in doubt)	0.121 µM (active)
CNC1CCC(N(Cc2cccc(-c3ccncc3)c2)C(=O)c2sc3ccccc3c2Cl)CC1 (configuration not stated)	26.4 µM (active)
NS(=O)(=O)c1cc(Cl)c(Cl)c(S(N)(=O)=O)c1	inactive
CC[C@H](C)C(=O)O[C@H]1C[C@H](O)C=C2C=C[C@H](C)[C@H](CC[C@@H](O)C[C@@H](O)CC(=O)O)[C@H]21	inactive
CC[C@H](NC(=O)[C@H](C)NC)C(=O)N1C[C@@H](O)C[C@H]1Cc1c(-c2[nH]c3cc(F)ccc3c2C[C@H]2C[C@H](O)CN2C(=O)[C@H](CC)NC(=O)[C@H](C)NC)[nH]c2cc(F)ccc12	20.9 µM (active)
Cc1ccc(NC(=O)Nc2cc(C(F)(F)F)ccc2F)cc1Nc1ccc2c(c1)NC(=O)C2=Cc1ccc[nH]1	26.4 µM (active)
O=S(=O)(NCCNCC=Cc1ccc(Br)cc1)c1cccc2cnccc12	7.43 µM (active)
CN[C@@H](C)[C@H]1[C@H](O)C[C@@]2(C)[C@@H]3CC[C@H]4C(C)(C)[C@@H](NC)CC[C@@]45C[C@@]35CC[C@]12C	inactive
COC(=O)Nc1ccc(-c2nc(N3CCOCC3)c3cnn(C4CCN(C(=O)OC)CC4)c3n2)cc1	0.235 µM (active)
CC[C@H](C=C[C@@H](C)[C@H]1CC[C@H]2[C@@H]3CC=C4C[C@@H](O)CC[C@]4(C)[C@@H]3CC[C@]12C)C(C)C	inactive
C[C@@H]1C[C@H]2[C@@H]3CCC4=CC(=O)C=C[C@]4(C)[C@@]3(F)[C@@H](O)C[C@]2(C)[C@@]1(O)C(=O)CO	0.0083 µM (active)
O=C1CCCC(=O)C1C(=O)c1ccc(C(F)(F)F)cc1[N+](=O)[O-]	inactive
CNC(=O)c1ccc2c(C(=Nc3cccc(CN(C)C)c3)c3ccccc3)c(O)[nH]c2c1	inactive
O=C(Nc1ccccc1)Nc1ccc(-c2ccc(C(=O)[C@H]3CCC[C@H]3C(=O)O)cc2)cc1	inactive
CCn1c(-c2nonc2N)nc2cncc(CNC3CCNCC3)c21	inactive
Cc1[nH]c(C=C2C(=O)Nc3ccc(S(=O)(=O)N(C)c4cccc(Cl)c4)cc32)c(C)c1C(=O)N1CCN(C)CC1	18.7 µM (active)

test: Quantitative High-Throughput drug screen in 47 multiple myeloma cell lines against the NCATS MIPE library collection: KMS28PE_JCRB cell viability assay (AID 1918983); conditions: KMS28PE multiple myeloma viability, CellTiter-Glo ATP, 48 h; series mostly up to 45.8 µM
Procedure, shortened: as §1

SMILES	Potency
CN(C)CC[C@H](CSc1ccccc1)Nc1ccc(S(=O)(=O)NC(=O)c2ccc(N3CCN(Cc4ccccc4-c4ccc(Cl)cc4)CC3)cc2)cc1[N+](=O)[O-]	1.48 µM (active)
O=c1[nH]c(=O)n([C@H]2C[C@@H](O)[C@@H](CO)O2)cc1C(F)(F)F	16.6 µM (active)
CCOC(=O)N1CCN([N+]([O-])=NOc2cc(ON=[N+]([O-])N3CCN(C(=O)OCC)CC3)c([N+](=O)[O-])cc2[N+](=O)[O-])CC1	5.9 µM (active)
O=C(CC12CC3CC(CC(C3)C1)C2)Nc1cccc2nc(NCCNCCO)ccc12	16.6 µM (active)
CN[C@@H]1CN(c2ccc3c(=O)c(C(=O)O)cn(-c4nccs4)c3n2)C[C@@H]1OC	18.2 µM (active)
CCC(C)SSc1ncc[nH]1 (configuration not stated)	11.8 µM (active)
CCOC(=O)c1c(CSc2ccccc2)n(C)c2cc(Br)c(O)c(CN(C)C)c12	18.7 µM (active)
C[C@@H]1O[C@@H](O[C@H]2CC[C@@]3(C)[C@H](CC[C@@H]4[C@H]3C[C@@H](O)[C@]3(C)[C@@H](C5=CC(=O)OC5)CC[C@]43O)C2)C[C@H](O)[C@@H]1O[C@H]1C[C@H](O)[C@H](O[C@H]2C[C@H](O)[C@@H](O)[C@@H](C)O2)[C@H](C)O1 (stereo in doubt)	0.152 µM (active)
CNC1CCC(N(Cc2cccc(-c3ccncc3)c2)C(=O)c2sc3ccccc3c2Cl)CC1 (configuration not stated)	23.5 µM (active)
NS(=O)(=O)c1cc(Cl)c(Cl)c(S(N)(=O)=O)c1	inactive
CC[C@H](C)C(=O)O[C@H]1C[C@H](O)C=C2C=C[C@H](C)[C@H](CC[C@@H](O)C[C@@H](O)CC(=O)O)[C@H]21	inactive
CC[C@H](NC(=O)[C@H](C)NC)C(=O)N1C[C@@H](O)C[C@H]1Cc1c(-c2[nH]c3cc(F)ccc3c2C[C@H]2C[C@H](O)CN2C(=O)[C@H](CC)NC(=O)[C@H](C)NC)[nH]c2cc(F)ccc12	inactive
NC1(C(=O)N[C@@H](CCO)c2ccc(Cl)cc2)CCN(c2ncnc3[nH]ccc23)CC1	0.372 µM (active)
N#CC(c1ccc(Cl)cc1)c1c(Cl)cc(-n2ncc(=O)[nH]c2=O)cc1Cl (configuration not stated)	inactive
CCc1cc(-c2n[nH]c(C)c2-c2ccc3c(c2)OCCO3)c(O)cc1O	4.18 µM (active)
CC(C)(C)c1nc(-c2cccc(NS(=O)(=O)c3c(F)cccc3F)c2F)c(-c2ccnc(N)n2)s1	inactive
O=S(=O)(NCCNCC=Cc1ccc(Br)cc1)c1cccc2cnccc12	18.7 µM (active)
CN[C@@H](C)[C@H]1[C@H](O)C[C@@]2(C)[C@@H]3CC[C@H]4C(C)(C)[C@@H](NC)CC[C@@]45C[C@@]35CC[C@]12C	inactive
COC(=O)Nc1ccc(-c2nc(N3CCOCC3)c3cnn(C4CCN(C(=O)OC)CC4)c3n2)cc1	1.18 µM (active)
COc1c(C)cnc(Cn2cnc3c(Cl)nc(N)nc32)c1C	0.235 µM (active)
C[C@@H]1C[C@H]2[C@@H]3CCC4=CC(=O)C=C[C@]4(C)[C@@]3(F)[C@@H](O)C[C@]2(C)[C@@]1(O)C(=O)CO	inactive
O=C1CCCC(=O)C1C(=O)c1ccc(C(F)(F)F)cc1[N+](=O)[O-]	inactive
Cc1nc(NC(=O)N2CCC[C@@H]2C(N)=O)sc1-c1csc(C(C)(C)C)n1	3.72 µM (active)
CNC(=O)c1ccc2c(C(=Nc3cccc(CN(C)C)c3)c3ccccc3)c(O)[nH]c2c1	4.18 µM (active)
CCn1c(-c2nonc2N)nc2cncc(CNC3CCNCC3)c21	18.7 µM (active)
Cc1[nH]c(C=C2C(=O)Nc3ccc(S(=O)(=O)N(C)c4cccc(Cl)c4)cc32)c(C)c1C(=O)N1CCN(C)CC1	23.5 µM (active)

From PubChem BioAssay (NCATS)
